The text below walks through data of PubChem BioAssay (NCI).

Assay [1] can be described thus: NCI Yeast Anticancer Drug Screen. Data for the rad50 strain (AID 155).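 Note: 0% = growth of vehicle-only cultures of the same strain.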 The note with it: S. cerevisiae rad50 strain growth inhibition; at 50.0 µM; hits give high values. The procedure, abridged:
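Growth of the mutant yeast was measured after compound exposure and referenced to vehicle-treated cultures.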

Assay [2] can be described thus: NCI Yeast Anticancer Drug Screen. Data for the mec2-1 strain (AID 157). The following applies: S. cerevisiae mec2-1 strain, at 50.0 µM, hits give high values. The procedure, abridged: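 Using mec2-1 yeast: add compound, measure growth, express inhibition versus vehicle-treated cultures.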
The nature of assay [3]: NCI Yeast Anticancer Drug Screen. Data for the sgs1 mgt1 strain (AID 161).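 Note: 0% = growth of cultures given vehicle only.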 The following applies: S. cerevisiae sgs1 mgt1 strain, at 50.0 µM, hits give high values. The procedure, abridged:
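Percent growth inhibition was derived by comparing compound-exposed mutant yeast with vehicle-exposed cultures. The strain carries alterations in DNA damage repair.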

Assay [4] in a line: NCI Yeast Anticancer Drug Screen. Data for the cln2 rad14 strain (AID 165).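 Note: 0% = growth equal to vehicle treated cultures.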 The following applies: S. cerevisiae cln2 rad14 strain, at 50.0 µM, hits give high values. The procedure, abridged:
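Yeast strain cln2 rad14, bearing defects in cell cycle control and DNA repair, serves as the test system; values reflect growth inhibition compared with vehicle.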

Assay [5] in a line: NCI Yeast Anticancer Drug Screen. Data for the bub3 strain (AID 167). The following applies: S. cerevisiae bub3 mutant strain, at 50.0 µM, hits give high values. The procedure, abridged: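 Whole-cell yeast assay. The mutant strain was incubated with compounds, and growth inhibition was determined by comparison with vehicle-treated cells.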
Assay [6] can be described thus: NCI Yeast Anticancer Drug Screen. Data for the mlh1 rad18 strain (AID 175). The note with it: S. cerevisiae mlh1 rad18 strain growth inhibition; at 50.0 µM; hits give high values. The procedure, abridged:
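Steps: expose repair-defective yeast to compound; measure growth; express inhibition against vehicle-treated controls.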

Molecules are shown by their SMILES. This is part of a sample that, as a whole, favours compounds with a hit. Of some 79,000 tested, about 15% had one in any assay. A number with no mark means an inactive call. Active and inactive are the calls of the source. Cut-off read from the data, not from the text of the source: active = growth inhibition above about 70%; inactive = the rest. Where a SMILES comes first, the peptide text is derived from it.

On to `O=C(NC1C2CC3CC(C2)CC1C3)c1ccncn1` (stereo not drawn), for which the growth inhibition is 25.1% in assay [1]; 4.75% in assay [2]; 17.8% in assay [3]; 38% in assay [4]; 13.2% in assay [5]; 26.2% in assay [6].

Take `O=C(c1ccccc1)c1ccccc1C(=O)c1ccccc1`: the growth inhibition was 77% (active) in assay [1]; 25.6% in assay [2]; 54% in assay [3]; -43% in assay [4]; 70.4% (active) in assay [5]; 52% in assay [6].

As to `C=CC(C/C(C)=N/Nc1ccc([N+](=O)[O-])cc1[N+](=O)[O-])c1ccccc1` (stereo not drawn), the growth inhibition in assay [1] is -17.7%; in assay [2], -4.85%; in assay [3] it was -17.6%; in assay [4] it was -54.4%; in assay [5], -19.6%; in assay [6], -8%.

As for `Cc1ccc(NC(=S)/N=C/c2c(O)[nH]c(=O)[nH]c2=O)c(C)c1`, the growth inhibition was -9.4% in assay [1]; -20.4% in assay [2]; -15.8% in assay [3]; -4.85% in assay [4]; -24.5% in assay [5]; 2.05% in assay [6].

In the case of `CC(=O)OCC1OC(n2c3c(cc(C#N)c2=S)CCCCC3)C(OC(C)=O)C(OC(C)=O)C1OC(C)=O` (stereo not drawn), the growth inhibition in assay [1] was 27.1%; in assay [2] it was -1.7%; in assay [3], 3.1%; in assay [4] it was -32.9%; in assay [5], -0.8%; in assay [6], -7.1%.

As for `COc1ccc(C2CC(=O)Oc3cc4c(cc32)OCO4)cc1` (stereo not drawn), the growth inhibition was -10.2% in assay [1]; -8.05% in assay [2]; -11.2% in assay [3]; -11.6% in assay [4]; -2.2% in assay [5]; -15.9% in assay [6].

Take `C/C=C/C(=O)OCCC#N`: the growth inhibition in assay [1] is -27.1%; in assay [2], -2.3%; in assay [3] it was 3.7%; in assay [4] it was 14.7%; in assay [5], -17.1%; in assay [6], -8.85%.

For the compound `CCCNC(=O)C1C(=O)C(=O)N(CCC)C1=O` (stereo not drawn), the growth inhibition is 7.8% in assay [1]; 4.45% in assay [2]; 4.1% in assay [3]; -4.5% in assay [4]; -3.9% in assay [5]; 4.05% in assay [6].

As to `O=C(NCc1ccco1)Nc1ccccc1Cl`, the growth inhibition was -24.9% in assay [1]; -0.2% in assay [2]; -6.2% in assay [3]; 45.8% in assay [4]; 4.25% in assay [5]; -11% in assay [6].

As for `CC1=C2CCOC2=Nc2ccccc2O1`, the growth inhibition was 15.8% in assay [1]; -6.3% in assay [2]; 11.3% in assay [3]; -1.8% in assay [4]; -14.6% in assay [5]; -6.2% in assay [6].

Regarding `CC1C(=O)C(c2ccccc2)(c2ccccc2)CC[N+]1(C)C` (stereo not drawn), the growth inhibition in assay [1] is 1.1%; in assay [2] it was 5.4%; in assay [3] it was 2.8%; in assay [4], -13.7%; in assay [5] it was 4.1%; in assay [6] it was 10.4%.

For the compound `CCCC(/C(C)=N/NC(N)=O)C1CCCCC1` (stereo not drawn), the growth inhibition in assay [1] was 14.2%; in assay [2] it was 7.45%; in assay [3], -2.6%; in assay [4], 1%; in assay [5] it was -5.1%; in assay [6], 2%.

Consider `COc1cc(\C=N/N=C/C=C/c2ccccc2)cc(OC)c1OC`, for which the growth inhibition in assay [1] is 0.55%; in assay [2], 42.3%; in assay [3], 7.95%; in assay [4], -10.7%; in assay [5], 38.4%; in assay [6] it was 15.5%.

`Brc1ncnc2c1ncn2C1CCCO1` (stereo not drawn): the growth inhibition is -21.3% in assay [1]; -12.8% in assay [2]; -1.5% in assay [3]; -29.6% in assay [4]; 34.4% in assay [5]; -32.2% in assay [6].

With `Cc1ccc(C2=CSC3=NCCN23)cc1Cl`, the growth inhibition in assay [1] was -29.9%; in assay [2] it was -43.8%; in assay [3], 5.3%; in assay [4], -6.3%; in assay [5] it was -17.9%; in assay [6], 23.4%.

Take `O=C(c1ccc2c(c1)no[n+]2[O-])N(CCO)CCO`: the growth inhibition is 58.8% in assay [1]; 8.45% in assay [2]; 47.1% in assay [3]; 92.5% (active) in assay [4]; 28.4% in assay [5]; 19.9% in assay [6].

For `[CH2+][B-]1(C)n2cc(Br)c[n+]2[B-](C)(C)[n+]2cc(Br)cn21`, the growth inhibition in assay [1] is 16.2%; in assay [2], 16.8%; in assay [3], 8.05%; in assay [4] it was 9.8%; in assay [5], 7.1%; in assay [6] it was 22.6%.

As to `CCOC(=O)CCCCCC#N`, the growth inhibition in assay [1] was 1.35%; in assay [2] it was -18.4%; in assay [3] it was -6.1%; in assay [4], -1.75%; in assay [5] it was -9.5%; in assay [6], -0.15%.

For `CSCCC(N)C(=O)NC(CCSC)C(=O)O` (stereo not drawn) (H-Met-Met-OH; configuration not given here), the growth inhibition in assay [1] was -12%; in assay [2], -21.4%; in assay [3], 2.4%; in assay [4] it was -25.1%; in assay [5] it was -8.95%; in assay [6], -5.7%.

For the compound `NNc1ccc(S(=O)(=O)C(F)F)cc1`, the growth inhibition was 29.9% in assay [1]; -29.2% in assay [2]; 20.6% in assay [3]; 41% in assay [4]; 41.2% in assay [5]; 13.1% in assay [6].

With `Cc1ccc(/C=C2/NC(=S)SC2=O)cc1`, the growth inhibition is -14.1% in assay [1]; -3.6% in assay [2]; 14.6% in assay [3]; 12% in assay [4]; 1.75% in assay [5]; -30.4% in assay [6].

Regarding `COC(=O)CC(C(C(=O)OC)C(=O)OC)N1C(=O)OC(c2ccccc2)C1c1ccccc1` (stereo not drawn), the growth inhibition was 7.75% in assay [1]; -10.5% in assay [2]; -2.95% in assay [3]; 9.4% in assay [4]; -18% in assay [5]; 3.4% in assay [6].

Turning to `COC(=O)N/N=C/c1ccccc1Cl`, the growth inhibition in assay [1] is 4.55%; in assay [2], -31%; in assay [3], -18.6%; in assay [4], -64.8%; in assay [5], -12.5%; in assay [6] it was -12.2%.
